This is an account of results in PubChem BioAssay (Tox21).

The nature of test [1]: qHTS assay to test for compound auto fluorescence at 535 nm (green) in HEK293 cells (AID 720680). (In general: In qHTS, concentration-response curves come from the screen itself.)
A short description of test [2]: qHTS assay to test for compound auto fluorescence at 460 nm (blue) in HEK293 cell free culture (AID 720681). Put shortly:
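Test compounds were pinned into cell-free culture medium (DMEM with 10% FBS) and fluorescence was read directly at Ex/Em 405/460 nm. Signals were expressed as fluorescence equivalents of triamterene, with DMSO vehicle as control.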

Test [3] can be described thus: qHTS assay to test for compound auto fluorescence at 535 nm (green) in HEK293 cell free culture (AID 720682). The essentials:
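DMEM + 10% FBS, cell-free; cpd or DMSO pinned in; Ex485/Em535 read; output as fluorescein-equivalent signal.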

Test [4] in a line: qHTS assay to test for compound auto fluorescence at 590 nm (red) in HEK293 cell free culture (AID 720683). The essentials:
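Tox21 10K library compounds were pinned into cell-free DMEM with 10% FBS and fluorescence was read at excitation 540 nm. Activity is expressed as Rose Bengal sodium equivalency.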

Test [5] can be described thus: qHTS assay to test for compound auto fluorescence at 590 nm (red) in HepG2 cell free culture (AID 720684). Put shortly:
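Readout: intrinsic compound fluorescence at 590 nm emission after 540 nm excitation, scaled to Rose Bengal sodium. Matrix was cell-free MEM with 10% FBS; DMSO vehicle wells served as control.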

A short description of test [6]: qHTS assay to test for compound auto fluorescence at 460 nm (blue) in HepG2 cell free culture (AID 720685). Put shortly:
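Cell-free plates of MEM plus 10% FBS received 23 nL compound or DMSO vehicle; blue-channel (405/460 nm) intensity scored against triamterene as reference fluorophore.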

Test [7] in a line: qHTS assay to test for compound auto fluorescence at 535 nm (green) in HepG2 cell free culture (AID 720686).
Test [8] is described as follows: qHTS assay to test for compound auto fluorescence at 460 nm (blue) in HepG2 cells (AID 720687). The essentials:
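Cells (2,000/well in MEM with 10% FBS) attached overnight at 37 C, then were exposed to compound or DMSO for 1 hr at 37 C, 5% CO2. Fluorescence read at Ex/Em 405/460 nm, expressed as triamterene-equivalent signal.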

For test [9], the target named is Glucocorticoid receptor (Homo sapiens) (UniProt P04150). Description: qHTS assay to identify small molecule agonists of the glucocorticoid receptor (GR) signaling pathway (AID 720691; active = well fitted activation curve with a large enough effect in the signal ratio in the repeat runs, not every such curve was filed as active; the % refers to the signal ratio). Put shortly:
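HeLa GR-bla reporter line; cells pre-incubated 4 h, compound in DMSO 18 h at 37 C; LiveBLAzer B/G FRET substrate 2 h RT; fluorescence intensity read-out.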

Test [10] is described as follows: qHTS assay for identifying genotoxic compounds that show differential cytotoxicity against isogenic chicken DT40 cell lines with known DNA damage response pathways - Rad54/Ku70 mutant cell line (AID 743015). Note: nearly all actives have a fitted effect of over 60% in size. Note: potency is the fitted concentration of half-maximal effect.
A short description of test [11]: qHTS assay to identify small molecule antagonists of the androgen receptor (AR) signaling pathway - cell viability counter screen (AID 743033; note: nearly all actives have a fitted effect of over 45% in size).
Test [12] in a line: qHTS assay to identify small molecule antagonists of the androgen receptor (AR) signaling pathway using the MDA cell line - cell viability counter screen (AID 743041; note: nearly all actives have a fitted effect of over 45% in size). Put shortly:
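qHTS viability read-out; MDA-kb2 AR-luc; R1881-stimulated; 16 h exposure at 37C, 0% CO2; CellTiter-Fluor, 30 min; fluorescence intensity.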

For test [13], the target named is Glucocorticoid receptor (Homo sapiens) (UniProt P04150). The experiment in a line: qHTS assay to identify small molecule antagonists of the glucocorticoid receptor (GR) signaling pathway (AID 720692; active = well fitted inhibition curve with a large enough effect in the signal ratio in the repeat runs, not every such curve was filed as active; the % refers to the signal ratio). Put shortly:
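Read-out: beta-lactamase FRET substrate fluorescence, 2 h at room temperature, in HeLa cells stably carrying a GRE-driven bla reporter. Compounds were co-incubated with 5 nM dexamethasone agonist (final) for 18 h at 37 C.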

Test [14] can be described thus: qHTS assay to identify small molecule antagonists of the glucocorticoid receptor (GR) signaling pathway - cell viability counter screen (AID 720693). Note: nearly all actives have a fitted effect of over 55% in size.
Test [15] can be described thus: qHTS assay for identifying genotoxic compounds that show differential cytotoxicity against isogenic chicken DT40 cell lines with known DNA damage response pathways - wild type cell line (AID 743012). Note: nearly all actives have a fitted effect of over 60% in size. Note: potency is the fitted concentration of half-maximal effect. The essentials: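 CellTiter-Glo luminescence readout of viability in wild type DT40 cells after 40 h compound exposure at 37 C/5% CO2; 300 cells/well; reagent incubated 30 min at room temperature before reading.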

Test [16] is described as follows: qHTS assay for identifying genotoxic compounds that show differential cytotoxicity against isogenic chicken DT40 cell lines with known DNA damage response pathways - Rev3 mutant cell line (AID 743014). Note: nearly all actives have a fitted effect of over 55% in size. Note: potency is the fitted concentration of half-maximal effect.
The target of test [17] is Androgen receptor (Homo sapiens) (UniProt P10275). Description: qHTS assay to identify small molecule agonists of the androgen receptor (AR) signaling pathway (AID 743036; active = well fitted activation curve with a large enough effect in the signal ratio in the repeat runs, with a control signal flat, not every such curve was filed as active; the % refers to the signal ratio). Put shortly:
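Screening used 2,000 AR-bla HEK293 cells per well, treated 16 h at 37C with test compounds in DMSO alongside positive and DMSO-only controls; beta-lactamase activity was then read by LiveBLAzer B/G FRET fluorescence after 2 h at room temperature.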

Test [18] has the same target. The experiment in a line: qHTS assay to identify small molecule agonists of the androgen receptor (AR) signaling pathway using the MDA cell line (AID 743040; note: nearly all actives have a fitted effect of over 20% in size). The essentials: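 Agonist activity is measured as luciferase luminescence in human MDA-kb2 cells whose MMTV reporter responds to both AR and GR. Compounds in DMSO incubate 16 h at 37C, 0% CO2, and ONE-Glo is read after 30 min.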

Test [19] shares this target. Description: qHTS assay to identify small molecule antagonists of the androgen receptor (AR) signaling pathway using the MDA cell line (AID 743042; note: nearly all actives have a fitted effect of over 55% in size). The essentials: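 MDA-kb2 cells (human breast carcinoma, stably carrying an MMTV-luciferase reporter responsive to AR and GR) were plated at 3,000 cells/well and preincubated 5 hr at 37C, then given compound plus R1881 agonist for 16 h. ONE-Glo luminescence was read.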

Test [20] shares this target. The experiment in a line: qHTS assay to identify small molecule antagonists of the androgen receptor (AR) signaling pathway (AID 743035; active = well fitted inhibition curve with a large enough effect in the signal ratio in the repeat runs, not every such curve was filed as active; the % refers to the signal ratio). The essentials: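 AR-bla HEK293 reporter cells; 4 h settle at 37C/5% CO2; compound + R1881 agonist, 16 h at 37C; LiveBLAzer B/G FRET substrate 2 h RT; fluorescence intensity read. qHTS format.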

Results filed as inconclusive are left out. The source made the active and inactive calls. Unless noted, calls come from the whole dose curve; as a rule, active = well fitted curve in the direction sought with a large enough effect in the repeat runs; inconclusive = weak or mixed curves; inactive = no such curve, though single readings can be large; an effect the other way counts as inactive or inconclusive.

Androgen receptor (Homo sapiens), sequence (P10275 whole entry, looked up): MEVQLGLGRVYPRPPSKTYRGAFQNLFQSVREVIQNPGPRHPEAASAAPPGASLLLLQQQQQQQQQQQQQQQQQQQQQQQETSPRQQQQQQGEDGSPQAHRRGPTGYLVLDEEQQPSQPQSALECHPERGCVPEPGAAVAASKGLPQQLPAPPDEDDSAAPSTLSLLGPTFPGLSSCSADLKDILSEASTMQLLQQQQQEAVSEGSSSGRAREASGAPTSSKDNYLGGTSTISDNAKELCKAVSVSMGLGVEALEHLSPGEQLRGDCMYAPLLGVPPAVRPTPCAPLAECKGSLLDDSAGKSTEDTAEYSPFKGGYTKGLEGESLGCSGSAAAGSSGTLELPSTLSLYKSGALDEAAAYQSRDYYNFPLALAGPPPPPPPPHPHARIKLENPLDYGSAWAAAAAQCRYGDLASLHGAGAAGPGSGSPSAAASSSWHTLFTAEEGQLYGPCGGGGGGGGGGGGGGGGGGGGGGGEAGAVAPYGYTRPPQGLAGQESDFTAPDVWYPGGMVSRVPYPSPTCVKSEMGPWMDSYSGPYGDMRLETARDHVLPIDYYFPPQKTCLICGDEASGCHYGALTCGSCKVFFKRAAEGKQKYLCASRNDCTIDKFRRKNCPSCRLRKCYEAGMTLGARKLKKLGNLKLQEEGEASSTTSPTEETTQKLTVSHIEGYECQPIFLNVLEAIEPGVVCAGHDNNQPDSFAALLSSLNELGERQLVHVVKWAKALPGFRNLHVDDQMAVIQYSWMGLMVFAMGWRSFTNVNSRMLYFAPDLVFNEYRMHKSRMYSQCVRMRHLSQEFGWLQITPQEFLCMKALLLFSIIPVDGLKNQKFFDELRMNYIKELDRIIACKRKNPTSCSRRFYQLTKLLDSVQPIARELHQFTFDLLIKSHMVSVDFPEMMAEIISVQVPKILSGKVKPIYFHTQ
Glucocorticoid receptor (Homo sapiens), sequence (P04150 whole entry, looked up): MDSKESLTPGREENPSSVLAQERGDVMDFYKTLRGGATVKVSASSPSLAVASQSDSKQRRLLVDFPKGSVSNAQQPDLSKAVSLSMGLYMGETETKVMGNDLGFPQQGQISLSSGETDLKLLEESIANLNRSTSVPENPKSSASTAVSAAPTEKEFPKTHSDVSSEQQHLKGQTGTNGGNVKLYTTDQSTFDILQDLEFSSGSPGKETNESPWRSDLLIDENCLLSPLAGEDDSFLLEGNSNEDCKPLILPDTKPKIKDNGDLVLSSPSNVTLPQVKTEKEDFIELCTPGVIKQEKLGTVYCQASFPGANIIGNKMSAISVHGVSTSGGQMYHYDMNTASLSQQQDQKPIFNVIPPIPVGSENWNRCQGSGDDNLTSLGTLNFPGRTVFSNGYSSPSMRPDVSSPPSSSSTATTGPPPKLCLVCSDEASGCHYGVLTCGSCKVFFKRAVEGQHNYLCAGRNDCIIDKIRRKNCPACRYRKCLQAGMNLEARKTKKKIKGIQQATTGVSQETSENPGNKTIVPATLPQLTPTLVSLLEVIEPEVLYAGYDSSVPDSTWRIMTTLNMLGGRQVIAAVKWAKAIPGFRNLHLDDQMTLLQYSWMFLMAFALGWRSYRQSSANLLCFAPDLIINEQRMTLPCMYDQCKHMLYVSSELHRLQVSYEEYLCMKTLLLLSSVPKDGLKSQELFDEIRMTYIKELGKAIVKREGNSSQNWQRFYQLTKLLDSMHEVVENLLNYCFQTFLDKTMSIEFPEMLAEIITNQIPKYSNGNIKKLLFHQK

Regarding `CC(C)OC(=O)CCCCC(=O)OC(C)C`, the molecule was classed as inactive in [1], in test [2], in test [3], in test [4], in test [5] and in test [6]. In addition, the outcome in test [7] and in test [8] was inactive. Further, the Potency entry in test [9], in test [10], in test [11] and in test [12] was “inactive” in each case.
For `c1ccc2nccnc2c1`, the result in test [1], in [2], in test [3], in [4], in test [5] and in test [6] was inactive. In addition, the molecule was classed as inactive in test [7], in [8], in test [13] and in [14]. In addition, the Potency result in test [15], in [16], in [11] and in test [12] was “inactive” in each case. Also, the Potency in test [10] was 63.1 µM (active).
For the molecule `O=C(NCCc1c[nH]c2ccccc12)c1cccnc1`, the molecule was called inactive in test [1], in test [2], in test [3], in test [4], in [5] and in test [6]. For the same molecule, the molecule was called inactive in test [7], in test [8], in test [14], in [17] and in test [18]. In addition, the Potency result in [15], in [16], in [10], in test [11] and in test [19] was “inactive” throughout.
For the molecule `BrCc1cccc(Oc2ccccc2)c1`, the molecule was classed as inactive in [1], in test [2], in [3], in test [4], in test [5] and in test [6]. Further, the outcome in [7], in test [8], in test [14] and in test [18] was inactive. Further, the Potency result in test [9], in test [11], in test [20] and in test [19] was “inactive” throughout.
Regarding `O=C(c1ccc(O)cc1)c1ccc(O)c(O)c1O`, the molecule was called inactive in test [1], in [2], in [3], in test [4], in [5] and in test [6]. Further, the outcome in [7], in test [8] and in test [14] was inactive. Further, the Potency entry in [9] and in [11] was “inactive” throughout.
Regarding `CCCCCCOc1ccccc1C(N)=O`, the molecule was called inactive in [1], in test [2], in [3], in test [4], in test [5] and in test [6]. For the same molecule, the result in test [7] and in test [8] was inactive. Moreover, the Potency result in test [9] is “inactive”. In addition, the figures for the Potency in [15] and in test [16] were 23.7 µM (active) and 21.1 µM (active), respectively.
Take `CCOc1cc([N+](=O)[O-])c(OCC)cc1N1CCOCC1`: the outcome in test [1], in test [2], in [3], in test [4], in test [5] and in test [6] was inactive. For the same molecule, the outcome in test [7] and in [8] was inactive. Also, the Potency entry in [9], in test [15], in test [10] and in test [11] was “inactive” in each case.
With `CN=C(NC#N)Nc1ccc(C2=NNC(=O)CC2C)cc1` (stereo not drawn), the molecule was called inactive in [1], in test [2], in [3], in test [4], in [5] and in [6]. Moreover, the outcome in test [7], in [8] and in test [14] was inactive. The Potency result in test [15], in test [16] and in [11] was “inactive” in each case.
On to `C[C@@H]1O[C@@H](O[C@@H]2[C@@H](O)[C@H](OCCc3ccc(O)c(O)c3)O[C@H](CO[C@@H]3O[C@H](CO)[C@@H](O)[C@H](O)[C@H]3O)[C@H]2OC(=O)/C=C/c2ccc(O)c(O)c2)[C@H](O)[C@H](O)[C@H]1O`, for which the result in test [1], in [2], in [3], in [4], in [5] and in test [6] was inactive. In addition, the molecule was called inactive in [7], in [8] and in [14]. Also, the Potency entry in test [9], in test [11] and in [12] was “inactive” throughout.
Take `Brc1ccc(-c2ccccc2)cc1`: the molecule was called inactive in test [1], in test [2], in test [3], in [4], in [5] and in test [6]. Besides, the molecule was called inactive in test [7], in test [8] and in test [14]. For the same molecule, the Potency result in [9], in test [15], in [16], in [11] and in test [12] was “inactive” in each case.
As for `OCCC(F)(F)C(F)(F)C(F)(F)C(F)(F)C(F)(F)C(F)(F)C(F)(F)C(F)(F)F`, the outcome in [1], in [2], in test [3], in [4], in [5] and in test [6] was inactive. In addition, the outcome in test [7], in test [8], in test [14], in [17] and in [18] was inactive. Moreover, the Potency result in [15], in test [16], in test [10], in [11], in [12] and in test [19] was “inactive” each time.
As for `CCC(CC)CO`, the call in test [1], in test [2], in [3], in [4], in test [5] and in test [6] was inactive. The molecule was called inactive in test [7], in test [8], in test [14] and in test [18]. In addition, the Potency result in test [15], in [16], in test [10], in test [11], in test [20] and in test [12] was “inactive” throughout. Also, the Potency entry in test [19] was “inactive”.
`CCCCCOC(=O)CCC`: the molecule was classed as inactive in [1], in test [2], in test [3], in [4], in [5] and in test [6]. Besides, the molecule was classed as inactive in test [7], in test [8] and in test [14]. Besides, the Potency entry in [15], in test [16], in test [10] and in test [11] was “inactive” in each case.
`O=C(NCCN1CCOCC1)c1ccc(Cl)cc1`: the outcome in test [1], in test [2], in test [3], in test [4], in test [5] and in test [6] was inactive. Moreover, the outcome in test [7], in [8] and in [14] was inactive. Also, the Potency result in test [15], in test [16], in test [10], in test [11] and in test [12] was “inactive” throughout.
As for `COc1ccc(OC)c(Cl)c1`, the result in [1], in [2], in test [3], in test [4], in test [5] and in test [6] was inactive. Further, the result in [7], in [8], in [14], in test [17] and in test [18] was inactive. Further, the Potency entry in [15], in test [16], in test [11], in test [12] and in test [19] was “inactive” each time.
In the case of `C=C(C)C(=O)OCc1ccccc1`, the result in test [1], in [2], in test [3], in test [4], in test [5] and in [6] was inactive. Moreover, the call in test [7], in test [8] and in test [14] was inactive. Besides, the Potency entry in test [15], in test [16], in test [10] and in test [11] was “inactive” throughout.
In the case of `Cc1cccc2nccnc12`, the molecule was classed as inactive in test [1], in test [2], in test [3], in [4], in [5] and in [6]. Moreover, the call in test [7], in test [8] and in test [14] was inactive. In addition, the Potency entry in test [9], in test [16], in test [10], in [11] and in test [12] was “inactive” each time.
